PubChem BioAssay AID1159580 (chemical genetic matrix, 2015)
The campaign covered roughly 5,500 compounds. About 2,000 (36%) were called active. Not shown: some 18% with an inconclusive outcome. No stated cut-off is given here; in the data, active means normalized growth mostly below about 0.91 (no sharp cut-off); inconclusive means no clear call, values can overlap the other calls; inactive means mostly above about 0.92. This is one part of the list.

Test: chemical genetic growth profiling, strain panel (AID 1159580);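 further: tested at 20 µM; growth read once vehicle control cultures reached saturation at 30 °C; 1 = growth at the plate median or of vehicle wells; lower values mean less growth of the strain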
Conditions: growth OD
[1] = S. cerevisiae deletion strains, locus YAL013W, strain DEP1, hits give low values
[2] = S. cerevisiae deletion strains, locus YBR229C, strain ROT2, hits give low values
[3] = S. cerevisiae deletion strains, locus YDL101C, strain DUN1, hits give low values
[4] = S. cerevisiae deletion strains, locus YDR150W, strain NUM1, hits give low values
[5] = S. cerevisiae deletion strains, locus YEL061C, strain CIN8, hits give low values
[6] = S. cerevisiae deletion strains, locus YGR078C, strain PAC10, hits give low values
[7] = S. cerevisiae deletion strains, locus YGR229C, strain SMI1, hits give low values
[8] = S. cerevisiae deletion strains, locus YHR030C, strain SLT2, hits give low values
[9] = S. cerevisiae deletion strains, locus YHR087W, strain rtc3, hits give low values
[10] = S. cerevisiae deletion strains, locus YJL187C, strain SWE1, hits give low values
[11] = S. cerevisiae deletion strains, locus YJR043C, strain POL32, hits give low values
[12] = S. cerevisiae deletion strains, locus YJR075W, strain HOC1, hits give low values
[13] = S. cerevisiae deletion strains, locus YLR039C, strain RIC1, hits give low values
[14] = S. cerevisiae deletion strains, locus YLR058C, strain SHM2 (second series), hits give low values
[15] = S. cerevisiae deletion strains, locus YLR085C, strain ARP6, hits give low values
[16] = S. cerevisiae deletion strains, locus YLR262C, strain YPT6, hits give low values
[17] = S. cerevisiae deletion strains, locus YML094W, strain GIM5, hits give low values
[18] = S. cerevisiae deletion strains, locus YMR219W, strain ESC1, hits give low values
[19] = S. cerevisiae deletion strains, locus YMR263W, strain SAP30, hits give low values
[20] = S. cerevisiae deletion strains, locus YNL128W, strain TEP1, hits give low values
[21] = S. cerevisiae deletion strains, locus YNL153C, strain GIM3, hits give low values
[22] = S. cerevisiae deletion strains, locus YNL298W, strain CLA4 (second series), hits give low values
[23] = S. cerevisiae deletion strains, locus YNL322C, strain KRE1, hits give low values
[24] = S. cerevisiae deletion strains, locus YNR030W, strain Alg12, hits give low values
[25] = S. cerevisiae deletion strains, locus YOL006C, strain TOP1, hits give low values
[26] = S. cerevisiae deletion strains, locus YPL055C, strain LGE1, hits give low values
[27] = S. cerevisiae deletion strains, locus YPL241C, strain CIN2, hits give low values
[28] = S. cerevisiae deletion strains, locus YPR135W, strain CTF4, hits give low values
[29] = S. cerevisiae strains, strain wild type, hits give low values
[30] = S. cerevisiae deletion strains, locus YBL105C, strain PKC1, hits give low values
[31] = S. cerevisiae deletion strains, locus YBR135W, strain CKS1, hits give low values
[32] = S. cerevisiae deletion strains, locus YBR136W, strain MEC1, hits give low values
[33] = S. cerevisiae deletion strains, locus YBR160W, strain CDC28, hits give low values
[34] = S. cerevisiae deletion strains, locus YDL017W, strain CDC7, hits give low values
[35] = S. cerevisiae deletion strains, locus YDL028C, strain MPS1, hits give low values
[36] = S. cerevisiae deletion strains, locus YDL108W, strain KIN28, hits give low values
[37] = S. cerevisiae deletion strains, locus YDL214C, strain PRR2, hits give low values
[38] = S. cerevisiae deletion strains, locus YDR052C, strain DBF4, hits give low values
[39] = S. cerevisiae deletion strains, locus YDR226W, strain ADK1, hits give low values
[40] = S. cerevisiae deletion strains, locus YDR477W, strain SNF1, hits give low values
[41] = S. cerevisiae deletion strains, locus YER123W, strain YCK3, hits give low values
[42] = S. cerevisiae deletion strains, locus YER133W, strain GLC7, hits give low values
[43] = S. cerevisiae deletion strains, locus YFR003C, strain YPI1, hits give low values
[44] = S. cerevisiae deletion strains, locus YFR019W, strain FAB1, hits give low values
[45] = S. cerevisiae deletion strains, locus YFR028C, strain CDC14, hits give low values
[46] = S. cerevisiae deletion strains, locus YGR040W, strain KSS1, hits give low values
[47] = S. cerevisiae deletion strains, locus YGR052W, strain FMP48, hits give low values
[48] = S. cerevisiae deletion strains, locus YGR092W, strain DBF2, hits give low values
[49] = S. cerevisiae deletion strains, locus YHR079C, strain IRE1, hits give low values
[50] = S. cerevisiae deletion strains, locus YHR082C, strain KSP1, hits give low values
[51] = S. cerevisiae deletion strains, locus YHR205W, strain SCH9, hits give low values
[52] = S. cerevisiae deletion strains, locus YIL147C, strain SLN1, hits give low values
[53] = S. cerevisiae deletion strains, locus YJL095W, strain BCK1, hits give low values
[54] = S. cerevisiae deletion strains, locus YJL128C, strain PBS2, hits give low values
[55] = S. cerevisiae deletion strains, locus YJL157C, strain FAR1, hits give low values
[56] = S. cerevisiae deletion strains, locus YJR016C, strain ILV3, hits give low values
[57] = S. cerevisiae deletion strains, locus YJR066W, strain TOR1 (second series), hits give low values
[58] = S. cerevisiae deletion strains, locus YJR066W, strain TOR1, hits give low values
[59] = S. cerevisiae deletion strains, locus YKL048C, strain ELM1, hits give low values
[60] = S. cerevisiae deletion strains, locus YKL067W, strain YNK1, hits give low values
[61] = S. cerevisiae deletion strains, locus YKL101W, strain HSL1, hits give low values
[62] = S. cerevisiae deletion strains, locus YKL203C, strain TOR2, hits give low values
[63] = S. cerevisiae deletion strains, locus YLR113W, strain HOG1, hits give low values
[64] = S. cerevisiae deletion strains, locus YLR133W, strain CKI1, hits give low values
[65] = S. cerevisiae deletion strains, locus YLR403W, strain SFP1, hits give low values
[66] = S. cerevisiae deletion strains, locus YML070W, strain DAK1, hits give low values
[67] = S. cerevisiae deletion strains, locus YMR205C, strain PFK2 (second series), hits give low values
[68] = S. cerevisiae deletion strains, locus YNL006W, strain LST8, hits give low values
[69] = S. cerevisiae deletion strains, locus YNL020C, strain ARK1, hits give low values
[70] = S. cerevisiae deletion strains, locus YNL183C, strain NPR1, hits give low values
[71] = S. cerevisiae deletion strains, locus YNL307C, strain MCK1 (second series), hits give low values
[72] = S. cerevisiae deletion strains, locus YOL136C, strain PFK27, hits give low values
[73] = S. cerevisiae deletion strains, locus YOR061W, strain CKA2, hits give low values
[74] = S. cerevisiae deletion strains, locus YOR119C, strain RIO1, hits give low values
[75] = S. cerevisiae deletion strains, locus YOR231W, strain MKK1, hits give low values
[76] = S. cerevisiae deletion strains, locus YPL031C, strain PHO85, hits give low values
[77] = S. cerevisiae deletion strains, locus YPL153C, strain RAD53, hits give low values
[78] = S. cerevisiae deletion strains, locus YPL209C, strain IPL1, hits give low values
[79] = S. cerevisiae deletion strains, locus YPL256C, strain CLN2, hits give low values
[80] = S. cerevisiae deletion strains, locus YPR106W, strain ISR1, hits give low values
[81] = S. cerevisiae deletion strains, locus YPR111W, strain DBF20, hits give low values
[82] = S. cerevisiae deletion strains, locus YCL061C, strain MRC1, hits give low values

Measured: normalized growth

O=C(CSc1ccc(Cl)cc1)Nc1ccc(F)cc1
inactive: [3] 0.939 | [5] 0.942 | [10] 1 | S. cerevisiae deletion strains, locus YKL190W, strain CNB1, hits give low values 0.934 | [13] 0.884 | [15] 0.79 | [16] 0.826 | [17] 0.875 | [19] 0.948 | [20] 0.968 | [21] 0.925 | [25] 0.78 | [29] 0.919
active: [1] 0.909 | [2] 0.908 | [4] 0.803 | [6] 0.888 | [7] 0.924 | [8] 0.679 | [9] 0.888 | [11] 0.916 | [12] 0.823 | [14] 0.909 | [18] 0.916 | [22] 0.808 | [23] 0.923 | [24] 0.807 | [26] 0.782 | [27] 0.849 | [28] 0.608

CC(C)c1ccc(COC(=O)Nc2ccc(CSc3ccc(Cl)cc3)o2)cc1
inactive: S. cerevisiae deletion strains, locus YAR019C, strain CDC15, hits give low values 0.99 | [30] 0.992 | [31] 0.983 | [32] 0.983 | [33] 0.989 | [34] 0.982 | [35] 0.985 | [3] 0.992 | [36] 0.985 | S. cerevisiae deletion strains, locus YDL132W, strain cdc53, hits give low values 0.982 | [37] 0.934 | [38] 0.993 | S. cerevisiae deletion strains, locus YDR054C, strain cdc34, hits give low values 0.972 | [39] 0.981 | [40] 0.929 | [41] 0.91 | [42] 0.925 | S. cerevisiae deletion strains, locus YFL009W, strain cdc4, hits give low values 0.979 | S. cerevisiae deletion strains, locus YFL029C, strain CAK1, hits give low values 0.983 | [43] 0.983 | [44] 0.935 | [45] 0.988 | [46] 0.923 | [47] 0.952 | [48] 0.921 | [8] 0.871 | [49] 0.886 | [50] 0.963 | [51] 0.82 | [52] 0.983 | [53] 0.855 | [54] 0.954 | [55] 0.907 | [56] 0.98 | [57] 0.9 | [58] 1.01 | [59] 0.953 | [60] 0.938 | [61] 0.953 | S. cerevisiae deletion strains, locus YKL193C, strain SDS22, hits give low values 0.98 | [62] 0.976 | [63] 0.879 | [64] 0.928 | [65] 0.893 | [66] 0.912 | S. cerevisiae deletion strains, locus YMR001C, strain CDC5, hits give low values 0.983 | [67] 0.928 | S. cerevisiae deletion strains, locus YMR277W, strain FCP1, hits give low values 0.982 | [68] 0.988 | [69] 0.919 | S. cerevisiae deletion strains, locus YNL161W, strain CBK1, hits give low values 0.98 | [70] 0.995 | S. cerevisiae deletion strains, locus YNL207W, strain RIO2, hits give low values 0.982 | S. cerevisiae deletion strains, locus YNL222W, strain SSU72, hits give low values 0.987 | [71] 0.933 | S. cerevisiae deletion strains, locus YOL078W, strain AVO1, hits give low values 0.981 | [72] 0.92 | [73] 0.909 | [74] 0.983 | [75] 0.963 | S. cerevisiae deletion strains, locus YOR329C, strain SCD5, hits give low values 0.986 | [76] 0.902 | [77] 0.912 | [78] 0.988 | [79] 0.923 | S. cerevisiae deletion strains, locus YPR025C, strain CCL1, hits give low values 0.989 | [80] 0.983 | [81] 0.983 | S. cerevisiae deletion strains, strain NNK1, hits give low values 0.987 | S. cerevisiae deletion strains, strain TSCII, hits give low values 0.986

COC(=O)CCCCCCCC(=O)Nc1ccc(Cl)cc1
inactive: [1] 0.999 | [2] 0.997 | [82] 0.998 | [3] 0.984 | [4] 0.896 | [5] 1 | [6] 0.997 | [7] 1.03 | [8] 0.999 | [9] 0.983 | [11] 1.01 | [12] 0.985 | [13] 1.01 | [14] 1.01 | [15] 1.01 | [16] 1.02 | [17] 0.975 | [18] 1.01 | [19] 1.01 | S. cerevisiae deletion strains, locus YMR307W, strain GAS1, hits give low values 1.06 | [20] 1.02 | [21] 0.997 | [22] 1.01 | [23] 1 | [24] 0.997 | [26] 0.929 | [27] 0.991 | [28] 0.955 | [29] 1.02

O=C(CC1NCCN(Cc2ccccc2)C1=O)Nc1ccc(Cl)cc1 (stereo not given)
inactive: [1] 0.993 | [2] 0.995 | [82] 0.981 | [3] 0.968 | [4] 0.993 | [5] 1.01 | [6] 0.99 | [8] 0.955 | [9] 0.97 | [10] 1.01 | [11] 0.971 | [12] 1.02 | [13] 0.988 | [14] 0.998 | [15] 1.01 | [16] 0.994 | [17] 1.01 | [18] 1.01 | [20] 1 | [21] 0.981 | [22] 0.975 | [23] 0.996 | [24] 0.984 | [25] 0.993 | [26] 0.909 | [27] 1 | [28] 0.915

N/C(CCSc1ccc(Cl)cc1)=N/OC(=O)Nc1ccc(Cl)cc1
inactive: [30] 0.986 | [31] 0.984 | [32] 0.978 | [33] 0.978 | [34] 0.982 | [35] 0.986 | [36] 0.983 | [38] 0.982 | [39] 0.983 | [43] 0.981 | [45] 0.986 | [52] 0.986 | [54] 0.944 | [56] 0.981 | [78] 0.983 | [80] 0.976 | [81] 0.978
active: [37] 0.336 | [40] 0.273 | [41] 0.0987 | [42] 0.286 | [44] 0.108 | [46] 0.247 | [47] 0.118 | [48] 0.275 | [8] 0.104 | [49] 0.118 | [50] 0.114 | [51] 0.253 | [53] 0.111 | [55] 0.371 | [57] 0.0983 | [58] 0.114 | [59] 0.346 | [60] 0.377 | [61] 0.259 | [62] 0.14 | [63] 0.126 | [64] 0.377 | [65] 0.311 | [66] 0.103 | [67] 0.345 | [68] 0.697 | [69] 0.375 | [70] 0.122 | [71] 0.315 | [72] 0.125 | [73] 0.326 | [74] 0.133 | [75] 0.103 | [76] 0.142 | [77] 0.0978 | S. cerevisiae deletion strains, locus YPL204W, strain HRR25, hits give low values 0.105 | [79] 0.118
